Assay outcomes: PubChem, several laboratories
An excerpt weighted towards active compounds, which were near 5.3% of everything screened.
HIF act = HIF pathway transcriptional activation. U2OS HRE-luciferase reporter, luminescence; normalized: DMSO 0%, desferrioxamine 100%. activation, % at 7.5 µM (by protocol). 0.32% of 300,000 active;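 active = mean activation of at least 10% of the iron chelator positive control signal, with at least half of replicates also reaching 10%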
SUMO Mot1 rescue = SUMOylation pathway inhibition by Mot1-301 growth rescue. S. cerevisiae Mot1-301 growth rescue, ATP luminescence, 38.5C; percent above DMSO median, 100 means doubled. growth rescue, % at 18.8 µM. 1% of 320,000 active. AID 2716;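 active = every valid replicate shows activation above 250% relative to neutral control wells; inactive = the rest, any valid replicate at or below 250%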;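 note: OY570 slx delta 5 strain wells were the positive control but not used for scaling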
ALR H2O2 inh = blocks human ALR sulfhydryl oxidase activity | purified ALR, DTT oxidation, H2O2 HRP-luminol luminescence | inhibition, % (concentration not given with the values) | 3.8% of 290,000 active | AID 485317;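 active = mean replicate inhibition above about 79%, with every replicate also reaching it, limit read from the data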
Target sequence (P55789 whole entry, looked up): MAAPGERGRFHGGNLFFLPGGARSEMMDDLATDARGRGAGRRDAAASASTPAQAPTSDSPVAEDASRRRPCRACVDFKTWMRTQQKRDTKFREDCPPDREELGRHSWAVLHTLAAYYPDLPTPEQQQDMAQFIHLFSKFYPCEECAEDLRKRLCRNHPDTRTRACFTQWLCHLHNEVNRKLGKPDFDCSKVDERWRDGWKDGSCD
PfM18AAP inh = blocks P. falciparum M18 aspartyl aminopeptidase. recombinant PfM18AAP, H-Glu-NHMec fluorogenic cleavage. inhibition, % at 7.35 µM. 1.2% of 290,000 active. AID 1822;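 active = inhibition above the campaign mean inhibition over all tested compounds plus 3 SD, cut at about 28% in these data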;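 note: 0% = plate median of test compound wells and 100% = 2 mM ZnCl2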
Yeast Mot1 SUMO = yeast SUMO pathway inhibition in dose response; AID 493004; shares compounds with SUMO Mot1 rescue; 2,300 tested, under 10 active; S. cerevisiae Mot1-301 galactose growth, ATP luminescence, 24 h; -100 = growth of slx-deleted rescue strain; growth activity, percent, % at 42 µM;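 active = Signal drops as the depositor expects, and the fitted half-maximal dose is no more than ten times the top valid tested dose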;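 note: more negative values mean stronger growth rescue toward the control strain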
An asterisk follows results filed as active; ! = not confirmed by another sample; [ ] = remark or other dose.

`CCn1c(SCC(=O)Nc2nc(-c3ccccc3)cs2)nnc1-c1ccccc1` gave SUMO Mot1 rescue 570*, ALR H2O2 inh -10, PfM18AAP inh 0 and Yeast Mot1 SUMO 1.
C[C@H](NC(=O)[C@@H]1Cc2ccccc2CN1)C(=O)NCC1CCCO1 (stereo not given in full) was read as HIF act 0, SUMO Mot1 rescue 37, ALR H2O2 inh 2 and PfM18AAP inh 2.
O=C(c1cn(-c2ccccc2)nc1-c1ccccc1)N1CCN(c2ccccn2)CC1 was read as HIF act 4, SUMO Mot1 rescue -28, ALR H2O2 inh -7 and PfM18AAP inh 3.
Screening Cc1c(N=Nc2c(-c3ccc([N+](=O)[O-])cc3)[nH]n(C(N)=S)c2=O)cccc1[N+](=O)[O-] returned PfM18AAP inh 3.
Screening COc1cc2c(cc1OC)C(COc1ccc(F)cc1)N(C(=O)c1ccco1)CC2 (stereo not given) returned HIF act -5, SUMO Mot1 rescue 67, ALR H2O2 inh 2 and PfM18AAP inh -10.
For COc1ccc(N2CCN(c3oc(COc4ccccc4)nc3C#N)CC2)cc1 the results were SUMO Mot1 rescue 31, ALR H2O2 inh -16 and PfM18AAP inh 0.
For CCOC(=O)/C(=N/Nc1ccc(Cl)cc1)S(=O)(=O)c1ccccc1 the results were HIF act 1, SUMO Mot1 rescue 23, ALR H2O2 inh -2 and PfM18AAP inh -15.
Screening O=C(NCC1CCN(Cc2ccc(Cl)cc2)CC1)C1CCCN(c2ncnc3c2nc2n3CCCCC2)C1 (stereo not given) returned HIF act 0, SUMO Mot1 rescue -12, ALR H2O2 inh 1 and PfM18AAP inh -8.
For COc1ccc(NC(=O)CCCc2ccccc2)cc1OC the results were HIF act 5, SUMO Mot1 rescue 382*, ALR H2O2 inh -18, PfM18AAP inh 4 and Yeast Mot1 SUMO 0.
For N/C(Cn1cncn1)=N\NC(=O)c1ccc(Cl)cc1Cl the results were HIF act 0, SUMO Mot1 rescue 778*, ALR H2O2 inh -7, PfM18AAP inh 10 and Yeast Mot1 SUMO 1.
O=C(NCc1cccnc1)C1CCN(S(=O)(=O)c2cc(Cl)ccc2Cl)CC1 was read as HIF act 0, SUMO Mot1 rescue 1 and PfM18AAP inh -4.
For Cc1cccc(C(=O)NC(=S)Nc2c(C)n(C)n(-c3ccccc3)c2=O)c1 the results were HIF act -2, SUMO Mot1 rescue 15 and PfM18AAP inh 2.
Screening COc1ccc2ccccc2c1C1NC(=O)NC(C)=C1[N+](=O)[O-] (stereo not given) returned HIF act 1, SUMO Mot1 rescue -14, ALR H2O2 inh -22 and PfM18AAP inh 4.
Screening O=C(COc1ccc2ccccc2c1)Nc1ccc(S(=O)(=O)N2CCCCCC2)cc1 returned HIF act -24, SUMO Mot1 rescue -9, ALR H2O2 inh -12 and PfM18AAP inh 0.
CCOc1cc(NC(=O)c2cccs2)c(OCC)cc1NC(=O)CCC(=O)NCCN1CCOCC1 was read as HIF act 0, SUMO Mot1 rescue 388*, ALR H2O2 inh -4, PfM18AAP inh 6 and Yeast Mot1 SUMO 1.
`CCCCCCOc1ccc(N2C(=O)CC(N3CCC(C(=O)OCC)CC3)C2=O)cc1` (stereo not given) gave HIF act 0, SUMO Mot1 rescue 553*, ALR H2O2 inh -4, PfM18AAP inh -8 and Yeast Mot1 SUMO 0.
Screening Cc1cc(NC(=O)/C=C/c2ccco2)ccc1NC(=O)c1ccccc1 returned HIF act 0, SUMO Mot1 rescue 432*, ALR H2O2 inh 5, PfM18AAP inh -4 and Yeast Mot1 SUMO 0.
Screening CC(C)(C)C(=O)C(Cl)C(=O)Nc1ccccc1 (stereo not given) returned HIF act 1, SUMO Mot1 rescue 604*, ALR H2O2 inh 3, PfM18AAP inh -48 and Yeast Mot1 SUMO -4.
COc1ccc(CCNC(=O)C2CCN(c3nccc(C)n3)CC2)cc1 was read as HIF act -1, SUMO Mot1 rescue -5 and PfM18AAP inh 4.
Cc1ccc(-c2[nH]ncc2CNCCc2cnn(-c3ccccc3)c2)cc1C was read as HIF act 0, SUMO Mot1 rescue 923*, PfM18AAP inh -1 and Yeast Mot1 SUMO 0.
`COc1ccc(C2C3=C(CC(C)(C)CC3=O)Nc3n[nH]c(C)c32)cc1` (stereo not given) gave HIF act 0, SUMO Mot1 rescue 365*, ALR H2O2 inh 31, PfM18AAP inh 17 and Yeast Mot1 SUMO 0.
Cc1oc(-c2ccc(Cl)cc2)nc1CS(=O)CC(=O)NCCCN1CCN(Cc2ccccc2)CC1 (stereo not given) was read as HIF act 0, SUMO Mot1 rescue 2, ALR H2O2 inh inconclusive and PfM18AAP inh -8.
For COc1ccc(C2SCC(C(=O)O)N2C(C)=O)cc1 (stereo not given) the results were HIF act 0, SUMO Mot1 rescue -1, ALR H2O2 inh -5 and PfM18AAP inh -11.
For CC(=O)N(C(C)=O)c1c(C#N)c(C)n(-c2ccccc2)c1C(=O)c1ccccc1 the results were HIF act -1, SUMO Mot1 rescue active, ALR H2O2 inh 7, PfM18AAP inh 2 and Yeast Mot1 SUMO -1.
For CN(c1ccccc1)S(=O)(=O)c1ccc(C(=O)NCC2CCCO2)cc1 (stereo not given) the results were HIF act -3, SUMO Mot1 rescue 451*, ALR H2O2 inh -10, PfM18AAP inh 2 and Yeast Mot1 SUMO 0[21 µM].
Screening CCc1nn(CC(=O)NCCC(C)C)c(=O)c2cc3c(OC)cccc3n12 returned HIF act -16, SUMO Mot1 rescue -14, ALR H2O2 inh -7 and PfM18AAP inh 9.
Screening O=C(CN1CCN(c2ccc(F)cc2)CC1)N(C1CCCC1)C1CCS(=O)(=O)C1 (stereo not given) returned SUMO Mot1 rescue 93.
`Cc1ccc(C)c(NC(=S)NC(=O)c2cncc(Br)c2)c1` gave HIF act 0, SUMO Mot1 rescue 571*, ALR H2O2 inh 10 and Yeast Mot1 SUMO 0.
For CC1CCC(C(C)C)C(OC(=O)COC(=O)c2cccn2C)C1 (stereo not given) the results were HIF act 0, SUMO Mot1 rescue 377*, ALR H2O2 inh -4, PfM18AAP inh -5 and Yeast Mot1 SUMO 0.
`O=C(CCN1C(=O)/C(=C/c2ccco2)SC1=S)Nc1ccc(O)cc1C(=O)O` gave HIF act 0, SUMO Mot1 rescue 427, ALR H2O2 inh 40 and PfM18AAP inh 7.
For COc1ccc2c(c1)OC[C@H]1[C@H]2N2C(=O)c3cc(Br)ccc3NC(=O)[C@@]2(C)[C@H]1c1ccccc1 the results were SUMO Mot1 rescue 468*, ALR H2O2 inh -4 and Yeast Mot1 SUMO 0.
For CCn1c(CSCc2ccc(F)cc2)nnc1SCC(=O)NCc1ccccc1 the results were HIF act 0, SUMO Mot1 rescue 924*, ALR H2O2 inh -5, PfM18AAP inh -12 and Yeast Mot1 SUMO 0.
Screening CC1CN(Cc2ccccc2)c2nc3c(c(=O)[nH]c(=O)n3C)n2C1 (stereo not given) returned HIF act 1, SUMO Mot1 rescue 475*, ALR H2O2 inh 66, PfM18AAP inh 1 and Yeast Mot1 SUMO 0.
For COc1cc2c(cc1OC)CN(S(=O)(=O)c1cccc(F)c1)CC2 the results were HIF act -1, SUMO Mot1 rescue active, ALR H2O2 inh -3, PfM18AAP inh 1 and Yeast Mot1 SUMO 0.
O=C(N/N=C/c1ccc(OC(F)F)cc1)c1ccc(CSc2nc3ccccc3[nH]2)cc1 was read as HIF act 1, SUMO Mot1 rescue 8, ALR H2O2 inh -14 and PfM18AAP inh -3.
`CC1(CCc2ccccc2)NC(=O)N(CC(=O)N2CCCCCC2)C1=O` (stereo not given) gave HIF act 0, SUMO Mot1 rescue -4 and ALR H2O2 inh 2.
